The values that follow come from ChEMBL document CHEMBL1961873, “Compounds: GSK PKIS; Assays: Nanosyn kinase panel” (2012).

The target of assay [1] is Ribosomal protein S6 kinase alpha-6 (Homo sapiens) (UniProt Q9UK32). The conditions noted are these: at 1 µM.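 Further: each value is a mean inhibition of RSK4 from a GSK PKIS panel screen.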
Assay [2] deals with T1, Serine/threonine-protein kinase Sgk1 (Homo sapiens) (UniProt O00141).
T1 sequence (whole entry): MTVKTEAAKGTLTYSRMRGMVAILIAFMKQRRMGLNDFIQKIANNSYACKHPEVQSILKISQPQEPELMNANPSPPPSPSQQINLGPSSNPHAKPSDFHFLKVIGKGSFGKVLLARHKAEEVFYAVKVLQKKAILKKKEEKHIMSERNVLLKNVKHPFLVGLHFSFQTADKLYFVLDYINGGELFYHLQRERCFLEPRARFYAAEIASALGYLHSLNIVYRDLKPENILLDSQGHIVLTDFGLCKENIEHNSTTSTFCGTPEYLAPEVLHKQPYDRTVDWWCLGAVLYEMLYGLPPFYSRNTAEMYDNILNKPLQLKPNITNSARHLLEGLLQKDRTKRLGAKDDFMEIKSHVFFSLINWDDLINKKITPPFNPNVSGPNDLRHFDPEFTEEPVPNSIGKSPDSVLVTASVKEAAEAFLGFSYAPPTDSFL
The conditions noted are these: at 0.1 µM.

The target in assay [3] is T1, Serine/threonine-protein kinase Sgk1 (Homo sapiens). The conditions noted are these: at 1 µM.
The target in assay [4] is T2, Serine/threonine-protein kinase Sgk2 (Homo sapiens) (UniProt Q9HBY8).
T2 sequence (whole entry): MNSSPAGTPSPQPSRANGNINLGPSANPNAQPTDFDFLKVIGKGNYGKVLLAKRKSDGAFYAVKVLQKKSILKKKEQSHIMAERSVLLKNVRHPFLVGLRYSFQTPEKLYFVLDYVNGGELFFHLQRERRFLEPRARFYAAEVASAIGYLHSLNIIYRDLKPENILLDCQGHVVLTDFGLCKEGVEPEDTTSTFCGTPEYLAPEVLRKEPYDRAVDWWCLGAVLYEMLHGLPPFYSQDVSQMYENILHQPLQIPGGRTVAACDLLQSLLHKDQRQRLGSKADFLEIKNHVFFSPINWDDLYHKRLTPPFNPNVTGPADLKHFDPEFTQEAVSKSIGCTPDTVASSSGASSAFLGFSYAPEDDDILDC
The conditions noted are these: at 0.1 µM.

Assay [5] deals with T2, Serine/threonine-protein kinase Sgk2 (Homo sapiens). Conditions: at 1 µM.
For assay [6], the target named is T3, Serine/threonine-protein kinase Sgk3 (Homo sapiens) (UniProt Q96BR1).
T3 sequence (whole entry): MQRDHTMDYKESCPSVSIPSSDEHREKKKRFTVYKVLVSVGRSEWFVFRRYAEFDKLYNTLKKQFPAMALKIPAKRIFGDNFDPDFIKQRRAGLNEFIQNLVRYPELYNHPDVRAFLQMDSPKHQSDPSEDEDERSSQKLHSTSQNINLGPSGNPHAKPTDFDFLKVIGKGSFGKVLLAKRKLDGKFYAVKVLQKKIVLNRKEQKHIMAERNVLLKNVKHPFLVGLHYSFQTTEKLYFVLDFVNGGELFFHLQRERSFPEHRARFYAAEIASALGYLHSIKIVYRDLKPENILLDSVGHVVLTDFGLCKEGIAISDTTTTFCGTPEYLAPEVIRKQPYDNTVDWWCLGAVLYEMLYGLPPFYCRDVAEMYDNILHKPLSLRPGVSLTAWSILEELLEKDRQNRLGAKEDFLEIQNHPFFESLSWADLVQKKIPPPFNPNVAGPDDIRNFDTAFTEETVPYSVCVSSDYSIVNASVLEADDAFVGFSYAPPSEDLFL
The conditions noted are these: at 0.1 µM.

Assay [7] concerns the target T3, Serine/threonine-protein kinase Sgk3 (Homo sapiens). The conditions noted are these: at 1 µM.
Assay [8] addresses 5'-AMP-activated protein kinase catalytic subunit alpha-1 (Homo sapiens) (UniProt Q13131). Conditions: at 0.1 µM.
For assay [9] the target is unchanged. Conditions: at 1 µM.
Assay [10] concerns the target 5'-AMP-activated protein kinase catalytic subunit alpha-2 (Homo sapiens) (UniProt P54646). The conditions noted are these: at 0.1 µM.
Assay [11] shares this target. Conditions: at 1 µM.
Assay [12] deals with T4, NUAK family SNF1-like kinase 1 (Homo sapiens) (UniProt O60285).
T4 sequence (whole entry): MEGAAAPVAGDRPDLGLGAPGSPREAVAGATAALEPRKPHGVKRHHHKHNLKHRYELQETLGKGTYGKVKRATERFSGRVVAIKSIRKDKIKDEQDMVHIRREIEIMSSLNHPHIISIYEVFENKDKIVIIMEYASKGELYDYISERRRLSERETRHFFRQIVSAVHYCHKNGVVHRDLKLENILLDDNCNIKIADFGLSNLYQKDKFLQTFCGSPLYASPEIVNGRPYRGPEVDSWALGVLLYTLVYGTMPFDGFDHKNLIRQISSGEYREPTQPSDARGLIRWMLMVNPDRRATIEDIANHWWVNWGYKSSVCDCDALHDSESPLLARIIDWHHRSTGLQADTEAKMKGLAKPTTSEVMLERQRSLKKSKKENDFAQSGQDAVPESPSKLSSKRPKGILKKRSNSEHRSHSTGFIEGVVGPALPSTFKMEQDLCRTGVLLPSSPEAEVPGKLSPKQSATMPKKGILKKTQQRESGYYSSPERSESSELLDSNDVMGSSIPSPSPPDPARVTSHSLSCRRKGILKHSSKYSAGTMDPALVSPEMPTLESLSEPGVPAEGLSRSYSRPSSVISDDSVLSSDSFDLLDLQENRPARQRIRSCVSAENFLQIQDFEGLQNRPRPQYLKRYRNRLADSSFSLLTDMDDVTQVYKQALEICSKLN
Conditions: at 0.1 µM.

Assay [13] deals with T4, NUAK family SNF1-like kinase 1 (Homo sapiens). The conditions noted are these: at 1 µM.
The target of assay [14] is T5, Serine/threonine-protein kinase BRSK1 (Homo sapiens) (UniProt Q8TDC3).
T5 sequence (whole entry): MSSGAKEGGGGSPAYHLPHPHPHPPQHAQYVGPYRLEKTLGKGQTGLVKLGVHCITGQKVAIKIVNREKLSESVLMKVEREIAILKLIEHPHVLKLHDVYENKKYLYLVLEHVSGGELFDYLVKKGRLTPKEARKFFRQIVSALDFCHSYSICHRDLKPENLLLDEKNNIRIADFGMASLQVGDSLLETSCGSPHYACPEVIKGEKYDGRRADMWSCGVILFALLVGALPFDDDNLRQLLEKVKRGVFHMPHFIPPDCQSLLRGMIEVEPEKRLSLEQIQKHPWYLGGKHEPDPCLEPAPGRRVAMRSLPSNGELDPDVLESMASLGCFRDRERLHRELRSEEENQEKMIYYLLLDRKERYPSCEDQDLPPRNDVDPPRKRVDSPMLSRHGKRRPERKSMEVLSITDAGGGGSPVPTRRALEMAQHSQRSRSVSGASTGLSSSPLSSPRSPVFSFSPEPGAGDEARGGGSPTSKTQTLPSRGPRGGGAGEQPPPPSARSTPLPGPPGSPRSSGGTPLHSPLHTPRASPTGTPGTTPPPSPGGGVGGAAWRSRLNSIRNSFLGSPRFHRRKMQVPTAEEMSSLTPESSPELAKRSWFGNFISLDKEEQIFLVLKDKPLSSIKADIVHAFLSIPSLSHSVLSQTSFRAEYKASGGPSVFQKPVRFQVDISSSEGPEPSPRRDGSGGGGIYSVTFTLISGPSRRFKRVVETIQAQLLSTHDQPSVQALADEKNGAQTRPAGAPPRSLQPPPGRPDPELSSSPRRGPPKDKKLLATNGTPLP
Conditions: at 0.1 µM.

Assay [15] deals with T5, Serine/threonine-protein kinase BRSK1 (Homo sapiens). The conditions noted are these: at 1 µM.
Assay [16] deals with T6, Serine/threonine-protein kinase BRSK2 (Homo sapiens) (UniProt Q8IWQ3).
T6 sequence (whole entry): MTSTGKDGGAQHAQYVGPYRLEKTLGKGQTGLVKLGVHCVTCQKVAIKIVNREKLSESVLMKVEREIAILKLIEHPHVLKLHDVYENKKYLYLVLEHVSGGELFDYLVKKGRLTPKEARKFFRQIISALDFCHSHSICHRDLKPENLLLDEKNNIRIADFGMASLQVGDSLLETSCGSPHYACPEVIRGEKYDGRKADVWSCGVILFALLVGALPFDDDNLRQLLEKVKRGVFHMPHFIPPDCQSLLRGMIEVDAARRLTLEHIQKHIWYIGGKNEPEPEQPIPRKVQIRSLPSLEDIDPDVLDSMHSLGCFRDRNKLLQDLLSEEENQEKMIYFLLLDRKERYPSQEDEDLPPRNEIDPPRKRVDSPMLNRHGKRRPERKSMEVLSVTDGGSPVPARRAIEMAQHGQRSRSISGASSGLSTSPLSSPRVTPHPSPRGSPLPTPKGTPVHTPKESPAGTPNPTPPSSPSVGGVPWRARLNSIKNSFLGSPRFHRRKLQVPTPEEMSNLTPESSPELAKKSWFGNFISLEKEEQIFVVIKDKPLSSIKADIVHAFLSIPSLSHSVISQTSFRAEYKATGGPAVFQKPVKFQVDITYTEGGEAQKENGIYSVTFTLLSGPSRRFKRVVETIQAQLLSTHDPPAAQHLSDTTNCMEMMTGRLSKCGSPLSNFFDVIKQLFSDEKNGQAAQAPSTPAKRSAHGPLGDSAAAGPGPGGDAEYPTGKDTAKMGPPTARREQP
The conditions noted are these: at 0.1 µM.

Assay [17] deals with T6, Serine/threonine-protein kinase BRSK2 (Homo sapiens). Conditions: at 1 µM.
For assay [18], the target named is Calcium/calmodulin-dependent protein kinase type 1D (Homo sapiens) (UniProt Q8IU85). Conditions: at 0.1 µM.
Calcium/calmodulin-dependent protein kinase type 1D (Homo sapiens), sequence (Q8IU85 whole entry, looked up): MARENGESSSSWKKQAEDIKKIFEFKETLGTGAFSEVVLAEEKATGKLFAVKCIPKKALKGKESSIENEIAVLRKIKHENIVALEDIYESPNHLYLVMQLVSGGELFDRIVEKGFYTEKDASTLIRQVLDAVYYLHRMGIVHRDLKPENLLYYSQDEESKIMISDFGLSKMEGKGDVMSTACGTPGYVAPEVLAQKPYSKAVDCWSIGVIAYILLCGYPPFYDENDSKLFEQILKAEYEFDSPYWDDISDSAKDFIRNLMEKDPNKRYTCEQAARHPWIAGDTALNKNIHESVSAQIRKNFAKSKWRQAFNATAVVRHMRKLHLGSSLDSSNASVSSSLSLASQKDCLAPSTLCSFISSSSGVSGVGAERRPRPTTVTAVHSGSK
For assay [19] the target is unchanged. Conditions: at 1 µM.
Assay [20] addresses Calcium/calmodulin-dependent protein kinase type II subunit alpha (Homo sapiens) (UniProt Q9UQM7). Conditions: at 0.1 µM.

5'-AMP-activated protein kinase catalytic subunit alpha-1 (Homo sapiens), sequence (Q13131 whole entry, looked up): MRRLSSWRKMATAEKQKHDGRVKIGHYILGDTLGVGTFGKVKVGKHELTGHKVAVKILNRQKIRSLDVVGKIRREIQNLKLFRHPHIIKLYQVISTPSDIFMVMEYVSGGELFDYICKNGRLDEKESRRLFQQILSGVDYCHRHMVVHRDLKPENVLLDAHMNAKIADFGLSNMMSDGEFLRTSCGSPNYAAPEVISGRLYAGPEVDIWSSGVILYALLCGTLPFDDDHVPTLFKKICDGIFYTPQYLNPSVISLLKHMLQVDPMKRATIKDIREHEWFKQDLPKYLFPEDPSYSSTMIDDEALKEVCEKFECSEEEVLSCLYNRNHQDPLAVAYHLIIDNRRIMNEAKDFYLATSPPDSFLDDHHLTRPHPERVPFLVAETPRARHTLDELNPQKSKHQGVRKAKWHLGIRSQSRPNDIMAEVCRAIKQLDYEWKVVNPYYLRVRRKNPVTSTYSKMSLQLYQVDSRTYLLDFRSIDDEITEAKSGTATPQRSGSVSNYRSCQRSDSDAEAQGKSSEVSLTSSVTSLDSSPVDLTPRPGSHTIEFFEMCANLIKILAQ
Ribosomal protein S6 kinase alpha-6 (Homo sapiens), sequence (Q9UK32 whole entry): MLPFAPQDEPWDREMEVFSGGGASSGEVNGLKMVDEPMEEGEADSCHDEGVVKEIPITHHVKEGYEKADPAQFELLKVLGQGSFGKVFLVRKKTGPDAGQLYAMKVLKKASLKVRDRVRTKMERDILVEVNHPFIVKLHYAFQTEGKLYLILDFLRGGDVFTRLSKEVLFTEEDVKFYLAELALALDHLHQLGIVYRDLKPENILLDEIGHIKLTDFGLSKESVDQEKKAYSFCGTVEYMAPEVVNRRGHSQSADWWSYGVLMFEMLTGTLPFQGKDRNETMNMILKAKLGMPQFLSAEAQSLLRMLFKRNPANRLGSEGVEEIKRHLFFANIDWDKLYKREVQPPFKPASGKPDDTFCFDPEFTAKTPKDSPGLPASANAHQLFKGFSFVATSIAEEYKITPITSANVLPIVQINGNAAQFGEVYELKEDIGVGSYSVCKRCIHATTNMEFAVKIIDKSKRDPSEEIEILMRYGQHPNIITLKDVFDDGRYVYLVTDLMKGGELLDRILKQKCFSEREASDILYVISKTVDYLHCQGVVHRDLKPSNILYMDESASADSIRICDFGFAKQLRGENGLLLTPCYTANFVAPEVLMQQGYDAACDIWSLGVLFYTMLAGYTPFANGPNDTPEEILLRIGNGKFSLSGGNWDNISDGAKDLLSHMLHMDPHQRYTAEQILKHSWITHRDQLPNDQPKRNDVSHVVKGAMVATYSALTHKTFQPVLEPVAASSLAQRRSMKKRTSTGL
5'-AMP-activated protein kinase catalytic subunit alpha-2 (Homo sapiens), sequence (P54646 whole entry, looked up): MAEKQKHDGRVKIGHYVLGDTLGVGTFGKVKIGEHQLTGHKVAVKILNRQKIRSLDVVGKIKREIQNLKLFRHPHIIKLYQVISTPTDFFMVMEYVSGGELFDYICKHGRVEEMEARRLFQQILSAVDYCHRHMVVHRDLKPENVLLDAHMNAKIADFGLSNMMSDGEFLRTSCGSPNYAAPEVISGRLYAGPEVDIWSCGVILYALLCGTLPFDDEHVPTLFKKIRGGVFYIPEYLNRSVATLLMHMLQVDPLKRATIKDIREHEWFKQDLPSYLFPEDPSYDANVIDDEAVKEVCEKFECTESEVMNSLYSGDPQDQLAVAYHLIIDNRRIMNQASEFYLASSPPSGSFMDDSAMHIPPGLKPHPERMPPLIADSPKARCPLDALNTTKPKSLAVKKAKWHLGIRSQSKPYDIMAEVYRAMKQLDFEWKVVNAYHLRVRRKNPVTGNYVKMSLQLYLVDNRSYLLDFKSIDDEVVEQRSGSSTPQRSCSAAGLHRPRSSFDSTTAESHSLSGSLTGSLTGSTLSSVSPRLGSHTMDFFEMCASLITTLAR
Calcium/calmodulin-dependent protein kinase type II subunit alpha (Homo sapiens), sequence (Q9UQM7 whole entry): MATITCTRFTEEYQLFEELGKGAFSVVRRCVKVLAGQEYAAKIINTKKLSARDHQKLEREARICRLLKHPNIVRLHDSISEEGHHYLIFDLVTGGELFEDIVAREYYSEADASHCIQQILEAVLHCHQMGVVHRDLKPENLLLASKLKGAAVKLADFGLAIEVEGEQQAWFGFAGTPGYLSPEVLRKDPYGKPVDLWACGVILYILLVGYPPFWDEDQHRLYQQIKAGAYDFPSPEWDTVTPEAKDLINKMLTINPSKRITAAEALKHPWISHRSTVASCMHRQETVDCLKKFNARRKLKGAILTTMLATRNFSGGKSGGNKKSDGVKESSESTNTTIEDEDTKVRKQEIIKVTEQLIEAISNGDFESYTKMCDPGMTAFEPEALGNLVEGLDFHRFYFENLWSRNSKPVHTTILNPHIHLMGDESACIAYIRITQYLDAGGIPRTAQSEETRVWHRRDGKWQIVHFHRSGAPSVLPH

In the case of `NC(=O)c1cccc(Nc2nccc(Nc3cccc(F)c3)n2)c1`, the inhibition is 6.03% in [1]; 0.89% in [2]; -0.08% in assay [3]; 3.63% in assay [4]; 3.3% in assay [5]; 0.73% in assay [6]. Also, the inhibition in [7] is -1.45%; in assay [8] it was -0.48%; in assay [9] it was 3.96%; in assay [10], 1.99%; in [11] it was 3.97%; in assay [12], 23%. Besides, the inhibition in assay [13] came out at 58.2%; in assay [14], 1.64%; in [15] it was 7.42%; in assay [16], 0.1%; in assay [17], 8.9%; in [18], 0.4%. Further, the inhibition in [19] came to 3.1%; in [20], 2.84%.

Consider `FC(F)(F)c1ccc(-c2nn3ncccc3c2-c2ccnc(Nc3ccc4c(c3)OCCO4)n2)cc1`, for which the inhibition was 0.72% in [1]; 9.07% in [2]; 10.2% in [3]; 5.69% in [4]; 10.8% in [5]; 7.48% in assay [6]. Besides, the inhibition was 12.9% in assay [7]; 1.3% in assay [8]; 4.07% in [9]; 5.75% in assay [10]; 4.55% in [11]; 4.03% in assay [12]. The inhibition in assay [13] amounted to 5.73%; in assay [14], 5.08%; in assay [15] it was 8.29%; in assay [16], 6.76%; in assay [17] it was 11.7%; in assay [18], 2.95%. For the same molecule, the results for the inhibition in assay [19] and in [20] were -0.58% and -2.94%, respectively.

Turning to `CN(C)c1cc2c(Nc3ccc4c(cnn4Cc4ccccc4)c3)ncnc2cn1`, the inhibition in assay [1] was 1.71%; in assay [2], 1.94%; in assay [3], 2.27%; in assay [4], 0.16%; in assay [5], -0.04%; in [6], 1.86%. In addition, the inhibition in assay [7] came out at 1.33%; in assay [8], 2.65%; in [9], 3.27%; in [10] it was 1.84%; in [11], 2.49%; in assay [12], 1.17%. Also, the inhibition in [13] is 3.46%; in [14], 2.42%; in assay [15] it was 7.54%; in assay [16], 2.27%; in assay [17], 9.3%; in [18], -0.24%. Also, the inhibition was 0.88% in assay [19] and 2.88% in assay [20].

As a reminder, the inhibition is the relative decrease from the control value, in per cent.
